Sampled rows, rich in hits. Any-hit rate of the full collection: about 19%.
IL1B secr inh: qHTS for Inhibitors of Inflammasome Signaling: IL-1-beta AlphaLISA Primary Screen. AID 743279, 2014. activity change, % at 57.5 µM. 360,000 tested, 4.7% active. THP-1 LPS/ATP IL-1B secretion, AlphaLISA, 16 h; active compounds read low; in the data active = activity change below about -50%; inconclusive = mostly about -30% to -49%
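THP-1 cells pretreated 1 hr with compounds (up to 57.5 uM final), then stimulated with LPS (250 ng/mL final) plus ATP (1.25 mM final); secreted IL-1B measured by AlphaLISA after 16 hr, decreased signal indicating inhibition.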
HepG2 tox: qHTS for Inhibitors of TGF-b: Cytotox Counterscreen; HepG2 CAGA-GFP viability, ATP luminescence, 18 h; Potency, µM (highest dose often 46.1 µM), hits mostly cytotoxic; 410,000 tested, 0.76% active
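HepG2 CAGA-GFP cells (1000/well, DMEM with 1% FBS) received compound, then TGF-beta at 500 pg/mL final, and were incubated 18 hours at 37 degrees C. Viability was read by CellTiter-Glo luminescence. Media-only wells were set as complete cell-killing and DMSO as no toxicity.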
DT40 TDP1 no CPT: qHTS for Inhibitors of human tyrosyl-DNA phosphodiesterase 1 (TDP1): qHTS in cells in absence of CPT | AID 686978, 2013 | Potency, µM (top dose mostly 46.2 µM), hits mostly inhibitors | DT40 Tdp1-/- hTDP1 cells, no CPT, ATP luminescence, 48 h | 420,000 tested, 15% active; also: nearly all actives have a fitted effect of over 55% in size
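Seeded 400 DT40-hTDP1 cells/well (vehicle DMSO, no 20 nM CPT); pinned compounds; ≥48 hr at 37 °C; CellTiter-Glo luminescence as viability measure.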
S-ASM inh: Inhibitors of Secretory Acid Sphingomyelinase (S-ASM): qHTS; Sphingomyelin phosphodiesterase (Homo sapiens), P17405; placental ASM, HMU-PC fluorogenic substrate, 60 min; Potency, µM (top dose mostly 57.5 µM), hits mostly inhibitors; 340,000 tested, 0.006% active
Target sequence (P17405 47-631 limits assumed): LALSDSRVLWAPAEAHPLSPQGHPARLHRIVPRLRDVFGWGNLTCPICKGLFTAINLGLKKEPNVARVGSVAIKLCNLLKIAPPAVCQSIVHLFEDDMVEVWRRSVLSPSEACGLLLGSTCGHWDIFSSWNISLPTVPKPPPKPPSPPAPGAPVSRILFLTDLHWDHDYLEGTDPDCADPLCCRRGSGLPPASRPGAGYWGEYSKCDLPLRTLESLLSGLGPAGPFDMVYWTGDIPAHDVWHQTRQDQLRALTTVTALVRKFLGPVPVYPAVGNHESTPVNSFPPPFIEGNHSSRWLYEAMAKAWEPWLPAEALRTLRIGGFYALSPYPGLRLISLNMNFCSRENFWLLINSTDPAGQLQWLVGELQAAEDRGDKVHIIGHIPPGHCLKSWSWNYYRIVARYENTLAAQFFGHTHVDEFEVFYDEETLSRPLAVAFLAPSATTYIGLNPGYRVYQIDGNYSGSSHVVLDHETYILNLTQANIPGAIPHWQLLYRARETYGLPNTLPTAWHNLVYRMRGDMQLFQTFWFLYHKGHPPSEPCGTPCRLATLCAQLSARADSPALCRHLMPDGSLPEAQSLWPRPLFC
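Human placenta-derived ASM preincubated with compound 10 min at room temperature, then reacted with 9 uM (final) fluorogenic HMU-PC substrate for 60 min at 37 C. Stop solution raises pH to 10; fluorescence read at Ex 386/Em 447 nm.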
TGFb inhibitor: qHTS for Inhibitors of TGF-b; AID 588855, 2011; Potency, µM (series often up to 46.1 µM), most hits filed as inhibitors; 410,000 tested, 1.2% active; HepG2 CAGA-GFP TGF-b/SMAD3 reporter, GFP fluorescence, 18 h; TGF-beta stimulated, 500 pg/mL final; also: nearly all actives have a fitted effect of over 65% in size
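Read-out: total well GFP (ex488/em500-530) summed from mean per-cell fluorescence. Cells: HEPG2 CAGA-GFP, 1% FBS DMEM, 18 h at 37 degrees C with 500 pg/mL final TGF-beta. Unstimulated wells served as the full-inhibition control; stimulated DMSO wells = 0%.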
TDP1 cell CPT: qHTS for Inhibitors of human tyrosyl-DNA phosphodiesterase 1 (TDP1): qHTS in cells in presence of CPT | chicken DT40 Tdp1-/-;hTDP1 cells + 20 nM CPT, ATP luminescence, 48 h | Potency, µM (series often up to 46.2 µM), actives largely listed as inhibitors | 420,000 tested, 12% active | AID 686979, 2013; also: nearly all actives have a fitted effect of over 55% in size
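Cell growth measured by CellTiter-Glo luminescence after a minimum 48 h, 37 C compound exposure with 20 nM CPT in Tdp1-knockout DT40 cells stably expressing hTDP1, seeded 400/well; qHTS titration format.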
Of the large screens only hits and unclear results are named; the others gave an inactive call. Unless noted, calls follow the shape of the dose curve; as a rule, active = well fitted curve in the direction sought with a large enough effect; inconclusive = small, poorly fitted or top-dose-only effect, or another doubt; inactive = no such curve, though single readings can be large; an effect the other way counts as inactive or inconclusive.

COc1ccccc1-n1c(=O)c(C#N)c(-c2ccc([N+](=O)[O-])cc2)c2cc(C(=O)c3ccccc3O)cnc21	none
C#C[C@]1(O)CC[C@H]2[C@@H]3CCc4cc(OC5CCCC5)ccc4[C@H]3CC[C@@]21C	DT40 TDP1 no CPT 8.2µM, TDP1 cell CPT 13µM
COc1ccc(/C=C2\C(=N)N3N=C(CC(=O)N4CCCCC4)SC3=NC2=O)cc1	none
CC(=O)Nc1cc(-c2ccc(S(C)(=O)=O)cc2)cn2c(-c3ccc(F)cc3)cnc12	IL1B secr inh inconclusive, DT40 TDP1 no CPT inconclusive, TDP1 cell CPT inconclusive (no result: S-ASM inh)
COc1ccc(S(=O)(=O)NC2CCCCC2)cc1F	none
NC(=O)CC(NC(=O)c1ccc(Br)cc1)c1ccc(NC2CCCCCC2)c([N+](=O)[O-])c1 (stereo unspecified)	DT40 TDP1 no CPT 16µM, TDP1 cell CPT 16µM
CCOc1ccc(Cn2c(CNS(=O)(=O)c3ccc([N+](=O)[O-])cc3)nc3cccnc32)cc1	none (no result: IL1B secr inh, S-ASM inh)
CCc1ccc(NC(=O)Cn2c(=O)n(CCc3ccccc3)c(=O)c3sc4ccccc4c32)cc1	DT40 TDP1 no CPT inconclusive, TDP1 cell CPT inconclusive (no result: IL1B secr inh, S-ASM inh)
COc1ccc(C(=O)N/N=C(\C)c2ccc3c(c2)C2C=CCC2C(c2ccccc2)N3)cc1 (stereo unspecified)	DT40 TDP1 no CPT 15µM, TDP1 cell CPT inconclusive
Cc1cccc(C)c1NC(=O)CNC(=O)C(C)NC(C)c1ccccc1Br (stereo unspecified)	none
COc1ccc(CCN2CC(C(=O)N(C)Cc3ccc4nsnc4c3)CCC2=O)cc1 (stereo unspecified)	none
COc1cc([C@@H]2c3cc4c(cc3[C@@H](O[C@@H]3O[C@@H]5CO[C@@H](C)O[C@H]5[C@H](O)[C@H]3O)[C@H]3COC(=O)[C@H]23)OCO4)cc(OC)c1O	DT40 TDP1 no CPT 0.16µM, TDP1 cell CPT 0.16µM
Cc1ccc(C(=O)N2CCc3ccccc32)o1	DT40 TDP1 no CPT 3.3µM
CC(=O)N1c2ccc(S(=O)(=O)N3CCC(C(=O)Nc4ccc(F)cc4)CC3)cc2CC1C (stereo unspecified)	DT40 TDP1 no CPT 13µM, TDP1 cell CPT 18µM
CCCn1c2ccccc2c2cnn(CC(=O)N(CCCOC(C)C)Cc3ccco3)c(=O)c21	DT40 TDP1 no CPT 16µM, TGFb inhibitor inconclusive, TDP1 cell CPT 16µM (no result: IL1B secr inh, S-ASM inh)
COc1ccc(NC(=O)C2CCC(C(C)(C)C)CC2)cc1S(=O)(=O)N1CCOCC1 (stereo unspecified)	DT40 TDP1 no CPT inconclusive, TDP1 cell CPT 21µM
COc1cccc(-c2nc(SCC(=O)N3CCc4ccccc43)c3c(=O)n(C)c(=O)n(C)c3n2)c1	none (no result: IL1B secr inh, S-ASM inh)
Cc1ccc(CN2C(=O)C3(c4ccccc42)N(c2cccc(C(F)(F)F)c2)C(=O)CS3(=O)=O)cc1 (stereo unspecified)	DT40 TDP1 no CPT inconclusive, TDP1 cell CPT inconclusive (no result: IL1B secr inh, S-ASM inh)
CC1(C)CC(=O)C(C=NCC2CCN(C(=S)Nc3ccccc3)CC2)=C(O)C1	none
Cc1ccccc1Cn1c2ccccc2c2cnn(CC(=O)NCCCN3CCOCC3)c(=O)c21	IL1B secr inh -72, TDP1 cell CPT inconclusive
O=C(Nc1cccc(C(F)(F)F)c1)C1CCCN(S(=O)(=O)c2cccc3nsnc23)C1 (stereo unspecified)	DT40 TDP1 no CPT 21µM, TGFb inhibitor 6.3µM, TDP1 cell CPT 16µM (no result: IL1B secr inh, S-ASM inh)
Cc1noc(C)c1CSCC(=O)Nc1nc(-c2ccc(F)c(F)c2)cs1	IL1B secr inh -81, DT40 TDP1 no CPT 8.2µM, TGFb inhibitor inconclusive, TDP1 cell CPT 23µM
COc1ccc(C(CNC(=O)c2ccccc2C)N2CCCC2)cc1 (stereo unspecified)	none
Cc1ccc(S(=O)(=O)N2CCN(c3nn(C)c(=O)n(C)c3=O)CC2)cc1C	DT40 TDP1 no CPT inconclusive, TDP1 cell CPT 7.31µM
Cc1ccc(C(C)C)c(OCC(=O)OCC(=O)NC2CCS(=O)(=O)C2)c1 (stereo unspecified)	none
CCCn1c2ccccc2c2cnn(CC(=O)NCCc3ccccc3)c(=O)c21	DT40 TDP1 no CPT inconclusive, TGFb inhibitor inconclusive, TDP1 cell CPT 23µM (no result: IL1B secr inh, S-ASM inh)
